PubChem BioAssay
Values joined by “and” are separate entries in the source; they are usually repeats but may differ in a detail not shown here. Equal entries are not always repeated. Active and inactive are the calls of the source.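 How the source made its calls, unless noted: active means compounds whose cell count with miR-34 switched on is under 0.7 times the count with it off; inactive means the rest.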

Assays:
[1] = viability loss with induced miR-34 in A549 – imaging, A549 dox-inducible miR-34, nuclei and caspase counts, primary screen (AID 1347080); conditions: A549 miR-34 inducible, Hoechst nuclei count, 48 h
[2] = MELAS cybrid and Rieske KO viability enhancers – cell-based, MELAS cybrids, Rieske KO mouse fibroblasts, CellTiter-Glo, primary screen (AID 1508586;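 active means mean z-score across replicates of 1.96 or higher in either the MELAS or the Rieske mutant cell line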;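 further: z relative to plate mean and SD of compound and empty wells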); conditions: low glucose
[3] = test system: Hepatitis C virus NS3 helicase; assay: blockers of NS3h binding to ssDNA – biochemical, fluorescence polarization, LOPAC1280 library, primary screen (AID 687035; in the data active means inhibition above about 37%); conditions: Purified HCV NS3 helicase, Cy5-dT15 ssDNA binding fluorescence polarization; stronger effect = higher value; concentration not given here
[4] = compounds altering Cy5-DNA-NS3h complex signal – biochemical, LOPAC1280, artefact control for HCV NS3 helicase inhibitor project (AID 687037; call rule not given here); conditions: Cy5-DNA-NS3h complex fluorescence interference counterscreen
[5] = blockers of cellular phospholipid synthesis – cell-based, LOPAC library, screen 4, primary screen (AID 1347384; call rule not given here); conditions: animal cells, phospholipid biosynthesis inhibition screen; at 10 µM
[6] = galactose survival enhancers in mitochondrial complex I cybrids – cell-based, galactose medium, ATP luminescence, primary screen (AID 1645843;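 active means z-score of at least 1.8 in each of two replicates, scored against plate mean and spread of sample wells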;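 further: positive z means more ATP and so rescue of galactose-driven cybrid death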); conditions: complex I mutant cybrid cells, 72 h, stronger effect = higher value
[7] = compounds altering circadian rhythm period length – cell-based, LOPAC library, luminescence reporter (AID 2774; call rule not given here;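 further: values are relative to mean of DMSO wells on each plate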); conditions: circadian reporter cells, at 7 µM, actives lie on both sides
[8] = stronger effect = lower value, cell number ratio, induced over uninduced
[9] = measured here: relative caspase fold change +Dox/-Dox
[10] = measured here: total cells with miR-34 induction, stronger effect = lower value
[11] = measured here: total cells without miR-34 induction
[12] = MELAS cybrid survival, CellTiter-Glo 48 h, stronger effect = higher value
[13] = Rieske KO mouse fibroblast survival, CellTiter-Glo 72 h

| SMILES | fold change [1, 8] | fold change [1, 9] | cell count [1, 10] | cell count [1, 11] | z-score [2, 12] | z-score [2, 13] | inhibition [3] | fluorescence ratio (interference) [4] | outcome [5] | z-score [6] | period change [7] |
| --- | --- | --- | --- | --- | --- | --- | --- | --- | --- | --- | --- |
| NC(=O)C(CCC(F)(F)F)N(Cc1ccc(-c2ncon2)cc1F)S(=O)(=O)c1ccc(Cl)cc1 (centres undefined) | 0.918 (inactive) | 0.873 | 6710 | 7310 | -0.464 (inactive) | 0.74 |  |  |  |  |  |
| CCCC(CCC)C(=O)OC1CC2CCC(C1)[N+]2(C)C (centres undefined) | 0.959 (inactive) | 1.54 | 9840 | 10300 |  |  | 0% (inactive) | 1.1 (inactive) | inactive | -0.005 (inactive) |  |
| CCOc1nc2cccc(C(=O)O)c2n1Cc1ccc(-c2ccccc2-c2noc(=O)[nH]2)cc1 | 0.988 (inactive) | 0.55 | 8580 | 8680 | -0.267 (inactive) | -0.0268 |  |  |  |  |  |
| CCC(C(C)O)n1ncn(-c2ccc(N3CCN(c4ccc(OCC5CO[C@@](Cn6cncn6)(c6ccc(F)cc6F)C5)cc4)CC3)cc2)c1=O (some centres undefined) | 1.04 (inactive) | 0.726 | 4300 | 4130 | -0.325 (inactive) | 0.236 |  |  |  |  |  |
| CN1CCC(NC(=O)c2cc(-c3c(O)cc(O)cc3Oc3ccc([N+](=O)[O-])cc3)on2)CC1 | 1.08 (inactive) | 0.376 | 2520 | 2330 | 2.88 (active) | -1.28 |  |  |  |  |  |
| CCCCC#Cc1nc(NC)c2ncn([C@@H]3O[C@H](CO)C(O)[C@@H]3O)c2n1 (some centres undefined) | 1.02 (inactive) | 2.24 | 10300 | 10100 |  |  | -2% (inactive) | 1 (inactive) | inactive | 0.245 (inactive) |  |
| CC(OC1OCCN(Cc2n[nH]c(=O)[nH]2)C1c1ccc(F)cc1)c1cc(C(F)(F)F)cc(C(F)(F)F)c1 (centres undefined) | 0.911 (inactive) | 3.19 | 7240 | 7950 | 1.33 (inactive) | -2.44 |  |  |  |  |  |
| CC1CC=CC=CC=CC=CC(O[C@@H]2OC(C)C(O)C(N)C2O)C[C@@H]2O[C@](O)(CC(O)C[C@H]3OC3C=CC(=O)O1)CC(O)C2C(=O)O (some centres undefined) | 0.876 (inactive) | 1.14 | 7260 | 8280 | -0.47 (inactive) | -0.427 |  |  |  |  |  |
| C=C1CCC(O)CC1=CC=C1CCC[C@]2(C)C(C(C)C=CC(C)C(C)C)CC[C@@H]12 (some centres undefined) | 0.949 (inactive) | 0.581 | 7890 | 8320 | -0.149 (inactive) | -0.174 |  |  |  |  |  |
| COc1ccc(S(=O)(=O)N(C(C)=O)c2ccccc2C=Cc2cc[n+]([O-])cc2)cc1 | 1.18 (inactive) | 0.723 | 1240 | 1050 | 0.938 (inactive) | -0.247 |  |  |  |  |  |
| CSc1ccccc1N1CCN(CCCCCC(=O)NC2CCCc3ccccc32)CC1 (centres undefined) | 0.986 (inactive) | 1.19 | 7020 | 7120 |  |  | -5% (inactive) | 1 (inactive) | inactive | -1.29 (inactive) |  |
| O=C(C=Cc1ccc(CN(CCO)CCc2c[nH]c3ccccc23)cc1)NO | 0.866 (inactive) | 0.616 | 944 | 1090 | -0.188 (inactive) | -2.63 |  |  |  |  |  |
| CC(CS)C(=O)N1CCCC1C(=O)O (centres undefined) | 1.01 (inactive) | 0.525 | 8320 | 8250 | -0.2 (inactive) | -0.263 |  |  |  |  |  |
| C[N+]1(C)[C@@H]2CC(OC(=O)C(O)(c3cccs3)c3cccs3)C[C@H]1C1OC12 (some centres undefined) | 0.933 (inactive) | 0.479 | 9300 | 9960 | -0.398 (inactive) | -0.0197 |  |  |  |  |  |
| O=C(C=Cn1cnc(-c2cc(C(F)(F)F)cc(C(F)(F)F)c2)n1)NNc1cnccn1 | 1.07 (inactive) | 0.543 | 2320 | 2170 | -0.213 (inactive) | -7.28 |  |  |  |  |  |
| O=c1ccc2c(OCCCCc3ccccc3)c3ccoc3cc2o1 | 1.08 (inactive) | 1.92 | 8160 | 7580 |  |  | 0% (inactive) | 1 (inactive) | inactive | -0.515 (inactive) |  |
| CN1CCN(S(=O)(=O)c2ccc(-c3cnc(N)c(C(=O)Nc4cccnc4)n3)cc2)CC1 | 0.893 (inactive) | 0.445 | 2390 | 2680 | 0.891 (inactive) | -1.29 |  |  |  |  |  |
| C=CCNC1=C2CC(C)CC(OC)C(O)C(C)C=C(C)C(OC(N)=O)C(OC)C=CC=C(C)C(=O)NC(=CC1=O)C2=O (centres undefined) | 1.02 (inactive) | 1.05 | 1870 | 1820 | 1.58 (inactive) | -0.477 |  |  |  |  |  |
| Clc1nccc2c1ccc1ccccc12 | 1.47 (inactive) | 1.16 | 8620 | 5870 |  |  | -2% (inactive) | 1 (inactive) | inactive | 0.565 (inactive) |  |
| CC1CC[C@H]2C(C)C(O)O[C@H]3O[C@@]4(C)CC[C@@H]1[C@]32OO4 (some centres undefined) | 0.953 (inactive) | 0.983 | 4540 | 4770 | -0.379 (inactive) | 0.102 |  |  |  |  |  |
| CN(C)Cc1ccc(S(=O)(=O)n2ccc(C=CC(=O)NO)c2)cc1 | 0.784 (inactive) | 0.443 | 1500 | 1910 | -0.566 (inactive) | -0.298 |  |  |  |  |  |

| SMILES | fold change [1, 8] | fold change [1, 9] | cell count [1, 10] | cell count [1, 11] | z-score [2, 12] | z-score [2, 13] | inhibition [3] | fluorescence ratio (interference) [4] | outcome [5] | z-score [6] | period change [7] |
| --- | --- | --- | --- | --- | --- | --- | --- | --- | --- | --- | --- |
| CC(=O)ON=C1C(=O)N(Cc2cc(Cl)ccc2Cl)c2ccc(Cl)cc21 | 0.848 (inactive) | 0.441 | 7100 | 8370 | -0.0209 (inactive) | 1.12 |  |  |  |  |  |
| CNc1nc(Nc2cnn(C3CCN(C4COC4)CC3F)c2Cl)ncc1C(F)(F)F (centres undefined) | 0.967 (inactive) | 0.45 | 8480 | 8760 | -0.354 (inactive) | 0.843 |  |  |  |  |  |
| Cc1cn(C2CC(O)C(CO)O2)c(=O)[nH]c1=O (centres undefined) | 0.853 (inactive) | 1.28 | 7950 | 9310 | -0.34 (inactive) | 0.719 |  |  |  |  |  |
| N[C@H](C(=O)O)[C@H](Cc1ccccc1)C(=O)O | 0.97 (inactive) | 1.76 | 10400 | 10700 |  |  | -1% (inactive) | 1 (inactive) | inactive | 0.705 (inactive) |  |
| Clc1ccc(N2CCN(Cc3cc4ccccn4n3)CC2)cc1 | 1.01 (inactive) | 1.14 | 9670 | 9570 |  |  | -6% (inactive) | 0.9 (inactive) | inactive | -1.08 (inactive) |  |
| CCC1OC(=O)C(C)C(OC2C[C@@](C)(OC)C(O)C(C)O2)C(C)C(OC2OC(C)CC(N(C)C)C2O)[C@](C)(O)CC(C)CN(C)C(C)C(O)[C@]1(C)O (some centres undefined) | 0.925 (inactive) | 0.82 | 8110 | 8770 | -0.213 (inactive) | 0.708 |  |  |  |  |  |
| OCC(O)C(O)C(O)C(O)CO (centres undefined) | 0.977 (inactive) and 0.927 (inactive) | 0.781 and 0.815 | 7830 and 9620 | 8020 and 10400 | -0.426 (inactive) and -0.241 (inactive) | -0.124 and 0.173 |  |  |  |  |  |
| O=c1[nH]c(=O)n(C2CC(O)C(CO)O2)cc1C(F)(F)F (centres undefined) | 1.15 (inactive) | 0.574 | 1670 | 1450 | -0.198 (inactive) | -0.513 |  |  |  |  |  |
| N#CC1C[C@@H]2C[C@H]2N1C(=O)C(N)C12CC3CC(CC(O)(C3)C1)C2 (some centres undefined) | 0.986 (inactive) | 0.858 | 7460 | 7570 | -0.404 (inactive) | 0.586 |  |  |  |  |  |
| O=C1CN(/N=C/c2ccc(-c3ccc([N+](=O)[O-])cc3)o2)C(=O)N1 | 0.852 (inactive) | 0.844 | 3600 | 4220 |  |  |  |  | inactive |  | 0.19 h (inactive) |
| CN(C)CCCc1cc(C(=O)Nc2ccc(-c3ccncc3)cc2)ccc1O | 1 (inactive) | 1.13 | 7450 | 7450 |  |  | -1% (inactive) | 1 (inactive) | inactive | 1.58 (inactive) |  |
| CC(=NNC(=S)N1CCC1)c1ccccn1 | 0.887 (inactive) | 0.742 | 1950 | 2200 | 7.64 (active) | -5.36 |  |  |  |  |  |
| Cc1cc(C(C)Nc2ccccc2C(=O)O)c2nc(N3CCOCC3)cc(=O)n2c1 (centres undefined) | 0.956 (inactive) | 0.866 | 5770 | 6030 | -0.296 (inactive) | -0.288 |  |  |  |  |  |
| CC(C)(O)CCC(O)[C@](C)(O)C1CC[C@@]2(O)C3=CC(=O)[C@@H]4CC(O)C(O)C[C@]4(C)[C@@H]3CC[C@]12C (some centres undefined) | 0.992 (inactive) | 0.932 | 10200 | 10300 | -0.354 (inactive) | 0.685 |  |  |  |  |  |
| Cn1ncc(S(=O)(=O)Cc2ccccc2)c(Br)c1=O | 1.14 (inactive) | 1.46 | 2510 | 2200 |  |  | -3% (inactive) | 0.9 (inactive) | inactive | -1.24 (inactive) |  |
| Cc1cc(CS(=O)(=O)c2ccccc2)cc(OCc2ccc(CN3CCCC3CO)cc2)c1 (centres undefined) | 0.932 (inactive) | 0.28 | 7820 | 8380 | 0.0407 (inactive) | 0.831 |  |  |  |  |  |
| O=C(NC1CCN(CCCCC2(C(=O)NCC(F)(F)F)c3ccccc3-c3ccccc32)CC1)c1ccccc1-c1ccc(C(F)(F)F)cc1 | 1.05 (inactive) | 0.667 | 3960 | 3780 | -0.492 (inactive) | -0.827 |  |  |  |  |  |
| CCN(CC)CCOC(=O)c1ccc(N)cc1Cl | 0.9 (inactive) | 1.29 | 9150 | 10200 | -0.309 (inactive) | -0.153 |  |  |  |  |  |
| COc1cc(=C2C=c3ccccc3=N2)[nH]c1=Cc1[nH]c(C)cc1C | 1.1 (inactive) | 0.895 | 1770 | 1620 | 2.25 (active) | -2.31 |  |  |  |  |  |
| Cc1c(C(=O)Nc2ccc(N3CC(C)OC(C)C3)nc2)cccc1-c1ccc(OC(F)(F)F)cc1 (centres undefined) | 0.962 (inactive) | 0.609 | 6270 | 6520 | -0.33 (inactive) | 0.503 |  |  |  |  |  |
